Test results published in the supplement of paper PMC11732987, “Enantioselective OTUD7B fragment discovery through chemoproteomics screening and high-throughput optimisation” (Communications Chemistry, 2025).

Assays:
Assay in all cases: log2 ratio of Biotin-Ahx-Ub-VS probe labelling (fragment/DMSO); higher = less target engagement (more negative = stronger competition), active = hit call of the paper (q ≤ 0.05, log2 ratio ≤ -1)
Conditions in all cases: compound concentration: 200 uM; treatment time: 3 h
USP19 = biological target: T1, USP19 (UniProt O94966)
T1 sequence (whole entry): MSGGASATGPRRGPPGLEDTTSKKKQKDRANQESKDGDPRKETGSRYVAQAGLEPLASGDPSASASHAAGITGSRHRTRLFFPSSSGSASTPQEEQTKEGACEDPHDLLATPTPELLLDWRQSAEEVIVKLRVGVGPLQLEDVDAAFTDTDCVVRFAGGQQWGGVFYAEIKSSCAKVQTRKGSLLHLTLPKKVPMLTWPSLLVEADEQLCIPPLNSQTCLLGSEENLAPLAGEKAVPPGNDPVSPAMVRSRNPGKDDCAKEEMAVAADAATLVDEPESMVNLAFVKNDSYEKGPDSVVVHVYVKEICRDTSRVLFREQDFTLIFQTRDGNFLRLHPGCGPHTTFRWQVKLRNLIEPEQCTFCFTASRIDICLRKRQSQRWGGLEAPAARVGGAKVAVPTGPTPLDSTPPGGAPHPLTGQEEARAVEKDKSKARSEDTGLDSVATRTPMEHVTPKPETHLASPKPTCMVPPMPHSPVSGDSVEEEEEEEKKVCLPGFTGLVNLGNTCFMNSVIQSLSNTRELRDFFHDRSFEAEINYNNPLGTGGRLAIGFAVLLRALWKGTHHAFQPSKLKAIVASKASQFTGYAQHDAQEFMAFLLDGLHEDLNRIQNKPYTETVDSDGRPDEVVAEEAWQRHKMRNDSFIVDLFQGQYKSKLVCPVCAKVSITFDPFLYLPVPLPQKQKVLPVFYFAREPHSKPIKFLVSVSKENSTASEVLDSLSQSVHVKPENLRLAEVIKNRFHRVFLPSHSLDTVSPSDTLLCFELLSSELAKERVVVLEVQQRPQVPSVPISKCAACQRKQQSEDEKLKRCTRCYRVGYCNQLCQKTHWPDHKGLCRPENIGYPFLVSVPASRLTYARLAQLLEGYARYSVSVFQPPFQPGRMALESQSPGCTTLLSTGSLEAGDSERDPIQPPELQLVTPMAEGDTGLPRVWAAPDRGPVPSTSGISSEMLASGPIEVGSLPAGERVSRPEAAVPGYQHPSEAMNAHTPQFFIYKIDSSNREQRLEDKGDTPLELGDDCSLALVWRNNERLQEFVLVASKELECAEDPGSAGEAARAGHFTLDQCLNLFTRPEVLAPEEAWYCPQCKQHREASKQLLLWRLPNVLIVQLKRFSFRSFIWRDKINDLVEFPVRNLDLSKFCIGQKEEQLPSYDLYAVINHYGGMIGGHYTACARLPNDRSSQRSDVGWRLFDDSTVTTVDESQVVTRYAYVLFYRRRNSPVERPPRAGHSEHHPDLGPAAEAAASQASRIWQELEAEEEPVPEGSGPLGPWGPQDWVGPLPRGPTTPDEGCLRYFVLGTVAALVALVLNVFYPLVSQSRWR
Method in brief: (§1)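 Triplicate samples of HEK293T lysate, 495 µg each, received fragment at 200 µM or vehicle for 3 h, followed by Biotin-Ahx-Ub-VS (0.5 µM final) for 1 h. After NeutrAvidin enrichment of labelled DUBs and LysC/trypsin digestion, peptides were run by diaPASEF LC-MS/MS. The values are average log2 fragment/vehicle ratios from global-median-normalised Spectronaut label-free quantities, tested by unpaired t-test on proteins having ≥2 unique peptides.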

USP24 = USP24 (UniProt Q9UPU5)
Method in brief: as §1

USP25 = biological target: T2, USP25 (UniProt Q9UHP3)
T2 sequence (whole entry): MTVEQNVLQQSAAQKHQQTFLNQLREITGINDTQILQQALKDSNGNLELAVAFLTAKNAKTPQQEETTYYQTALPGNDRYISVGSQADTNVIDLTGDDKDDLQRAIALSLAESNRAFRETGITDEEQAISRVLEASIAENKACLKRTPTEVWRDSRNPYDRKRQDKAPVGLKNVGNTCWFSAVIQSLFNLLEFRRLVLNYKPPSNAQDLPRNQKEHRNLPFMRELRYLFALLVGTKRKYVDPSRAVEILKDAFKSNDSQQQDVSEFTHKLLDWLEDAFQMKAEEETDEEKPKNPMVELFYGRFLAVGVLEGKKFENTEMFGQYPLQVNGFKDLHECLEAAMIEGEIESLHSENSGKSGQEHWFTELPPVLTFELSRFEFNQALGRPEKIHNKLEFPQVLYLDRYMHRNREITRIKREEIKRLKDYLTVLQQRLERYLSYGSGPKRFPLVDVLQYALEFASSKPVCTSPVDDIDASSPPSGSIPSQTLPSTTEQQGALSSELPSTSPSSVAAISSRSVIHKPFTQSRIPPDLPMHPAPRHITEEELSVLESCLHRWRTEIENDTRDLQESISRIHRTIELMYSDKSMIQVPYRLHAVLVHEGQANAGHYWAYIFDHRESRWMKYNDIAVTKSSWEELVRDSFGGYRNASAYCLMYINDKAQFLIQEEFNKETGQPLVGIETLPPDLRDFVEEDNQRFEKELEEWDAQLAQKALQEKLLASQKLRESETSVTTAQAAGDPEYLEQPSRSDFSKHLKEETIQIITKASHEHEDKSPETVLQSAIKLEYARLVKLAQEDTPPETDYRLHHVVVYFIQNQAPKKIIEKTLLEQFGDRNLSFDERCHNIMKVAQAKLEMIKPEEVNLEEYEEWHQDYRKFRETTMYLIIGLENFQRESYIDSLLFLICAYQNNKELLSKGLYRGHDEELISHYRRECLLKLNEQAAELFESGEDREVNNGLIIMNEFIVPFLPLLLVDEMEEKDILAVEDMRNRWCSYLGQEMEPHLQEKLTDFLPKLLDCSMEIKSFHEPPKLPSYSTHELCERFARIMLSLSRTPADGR
Method in brief: as §1

USP28 = biological target: T3, USP28 (UniProt Q96RU2)
T3 sequence (whole entry): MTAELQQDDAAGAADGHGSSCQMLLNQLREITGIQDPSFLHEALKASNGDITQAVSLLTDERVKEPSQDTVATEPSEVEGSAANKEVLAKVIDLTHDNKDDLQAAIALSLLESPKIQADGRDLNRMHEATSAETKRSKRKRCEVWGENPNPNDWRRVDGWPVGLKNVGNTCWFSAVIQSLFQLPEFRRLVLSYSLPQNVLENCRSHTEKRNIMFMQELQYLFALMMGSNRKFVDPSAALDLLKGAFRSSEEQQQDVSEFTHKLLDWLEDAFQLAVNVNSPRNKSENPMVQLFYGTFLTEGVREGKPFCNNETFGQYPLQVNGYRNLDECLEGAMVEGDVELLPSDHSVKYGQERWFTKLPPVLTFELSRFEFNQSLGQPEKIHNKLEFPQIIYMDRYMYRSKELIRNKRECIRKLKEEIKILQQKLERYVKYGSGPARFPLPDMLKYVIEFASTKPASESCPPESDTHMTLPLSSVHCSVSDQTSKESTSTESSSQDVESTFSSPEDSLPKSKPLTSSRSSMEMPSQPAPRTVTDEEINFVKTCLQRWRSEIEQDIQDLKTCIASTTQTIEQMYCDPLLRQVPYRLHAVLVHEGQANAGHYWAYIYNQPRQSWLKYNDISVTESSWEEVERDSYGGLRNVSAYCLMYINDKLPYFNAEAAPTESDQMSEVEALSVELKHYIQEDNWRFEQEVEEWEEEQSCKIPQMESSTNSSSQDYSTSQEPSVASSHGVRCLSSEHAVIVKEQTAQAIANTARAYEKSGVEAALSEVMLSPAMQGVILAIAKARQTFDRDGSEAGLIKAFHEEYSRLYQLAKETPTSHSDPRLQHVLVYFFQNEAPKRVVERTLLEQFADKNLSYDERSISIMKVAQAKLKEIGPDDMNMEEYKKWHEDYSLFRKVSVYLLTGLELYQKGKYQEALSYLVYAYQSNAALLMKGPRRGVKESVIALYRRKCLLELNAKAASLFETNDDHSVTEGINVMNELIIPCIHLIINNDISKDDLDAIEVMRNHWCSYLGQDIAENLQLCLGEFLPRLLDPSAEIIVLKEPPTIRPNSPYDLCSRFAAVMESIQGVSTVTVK
Method in brief: as §1

Measured: log2 ratio of Biotin-Ahx-Ub-VS probe labelling

Sequence of USP24 (Q9UPU5 whole entry): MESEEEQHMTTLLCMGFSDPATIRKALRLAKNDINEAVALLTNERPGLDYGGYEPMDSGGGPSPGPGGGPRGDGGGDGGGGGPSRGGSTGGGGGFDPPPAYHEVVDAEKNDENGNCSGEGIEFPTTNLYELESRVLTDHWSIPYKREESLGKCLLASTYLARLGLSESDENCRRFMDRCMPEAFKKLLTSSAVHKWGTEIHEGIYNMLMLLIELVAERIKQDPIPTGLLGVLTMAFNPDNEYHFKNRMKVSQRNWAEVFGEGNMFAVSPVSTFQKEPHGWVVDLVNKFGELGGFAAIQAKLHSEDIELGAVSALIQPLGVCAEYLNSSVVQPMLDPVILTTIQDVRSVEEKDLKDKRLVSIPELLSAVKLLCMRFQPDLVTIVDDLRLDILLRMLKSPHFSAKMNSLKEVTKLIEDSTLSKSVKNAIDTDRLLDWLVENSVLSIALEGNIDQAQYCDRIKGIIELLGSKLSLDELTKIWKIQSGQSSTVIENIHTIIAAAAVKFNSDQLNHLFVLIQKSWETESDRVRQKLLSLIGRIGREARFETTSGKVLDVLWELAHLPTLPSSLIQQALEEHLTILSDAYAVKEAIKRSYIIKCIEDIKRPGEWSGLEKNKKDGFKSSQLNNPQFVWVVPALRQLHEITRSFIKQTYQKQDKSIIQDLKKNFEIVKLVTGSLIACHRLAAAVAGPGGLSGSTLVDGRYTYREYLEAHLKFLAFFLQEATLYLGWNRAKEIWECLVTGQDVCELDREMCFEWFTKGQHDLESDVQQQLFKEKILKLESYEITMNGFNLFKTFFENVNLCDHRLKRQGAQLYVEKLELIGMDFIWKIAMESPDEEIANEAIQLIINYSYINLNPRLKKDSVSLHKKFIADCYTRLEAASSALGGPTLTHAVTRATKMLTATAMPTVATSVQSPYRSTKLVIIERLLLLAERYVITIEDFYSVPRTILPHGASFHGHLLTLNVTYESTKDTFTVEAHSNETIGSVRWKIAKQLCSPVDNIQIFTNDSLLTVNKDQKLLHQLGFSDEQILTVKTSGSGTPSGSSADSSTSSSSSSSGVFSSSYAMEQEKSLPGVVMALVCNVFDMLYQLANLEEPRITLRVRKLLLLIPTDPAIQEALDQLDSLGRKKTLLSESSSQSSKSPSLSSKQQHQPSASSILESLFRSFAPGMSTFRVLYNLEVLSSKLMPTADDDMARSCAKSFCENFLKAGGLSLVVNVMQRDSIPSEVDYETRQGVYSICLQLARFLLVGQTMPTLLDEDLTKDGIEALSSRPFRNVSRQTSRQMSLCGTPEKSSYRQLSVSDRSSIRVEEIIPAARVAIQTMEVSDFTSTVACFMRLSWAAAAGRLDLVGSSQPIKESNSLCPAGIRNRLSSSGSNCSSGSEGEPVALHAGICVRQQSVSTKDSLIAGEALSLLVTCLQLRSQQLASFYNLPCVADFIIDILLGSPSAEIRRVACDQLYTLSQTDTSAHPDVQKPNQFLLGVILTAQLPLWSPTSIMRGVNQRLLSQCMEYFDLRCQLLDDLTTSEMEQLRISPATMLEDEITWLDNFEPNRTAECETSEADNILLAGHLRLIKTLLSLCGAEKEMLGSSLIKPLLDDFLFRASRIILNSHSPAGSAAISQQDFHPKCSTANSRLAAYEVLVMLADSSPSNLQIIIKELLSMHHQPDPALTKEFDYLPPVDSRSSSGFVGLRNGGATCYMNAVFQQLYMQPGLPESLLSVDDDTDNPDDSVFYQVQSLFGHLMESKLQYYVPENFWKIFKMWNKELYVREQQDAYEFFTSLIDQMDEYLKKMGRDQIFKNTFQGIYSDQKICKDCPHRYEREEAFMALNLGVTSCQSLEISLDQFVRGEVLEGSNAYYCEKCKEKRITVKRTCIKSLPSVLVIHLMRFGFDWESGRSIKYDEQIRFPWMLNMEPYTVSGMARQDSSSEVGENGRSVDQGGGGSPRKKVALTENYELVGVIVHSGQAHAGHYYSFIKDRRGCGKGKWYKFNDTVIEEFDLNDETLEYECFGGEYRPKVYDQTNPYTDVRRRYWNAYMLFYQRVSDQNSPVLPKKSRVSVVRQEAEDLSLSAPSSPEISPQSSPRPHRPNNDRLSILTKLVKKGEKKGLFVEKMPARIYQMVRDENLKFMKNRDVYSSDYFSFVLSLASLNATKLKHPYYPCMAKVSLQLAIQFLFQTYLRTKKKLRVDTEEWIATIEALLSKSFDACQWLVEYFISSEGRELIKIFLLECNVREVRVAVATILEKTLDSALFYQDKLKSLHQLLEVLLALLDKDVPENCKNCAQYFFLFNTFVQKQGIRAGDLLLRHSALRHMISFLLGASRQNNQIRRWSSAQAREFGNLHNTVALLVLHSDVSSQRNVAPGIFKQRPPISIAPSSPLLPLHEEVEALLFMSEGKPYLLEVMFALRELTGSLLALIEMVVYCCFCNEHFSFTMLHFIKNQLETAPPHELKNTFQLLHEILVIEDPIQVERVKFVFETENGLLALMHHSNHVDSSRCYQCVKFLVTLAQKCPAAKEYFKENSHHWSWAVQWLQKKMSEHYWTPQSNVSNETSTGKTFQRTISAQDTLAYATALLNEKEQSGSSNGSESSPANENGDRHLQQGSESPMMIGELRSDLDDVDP

Cc1noc(N2CCN(C(=O)CCl)CC2)n1.Cl
inactive: USP19 -0.238 | USP24 -0.00876 | USP25 -0.13 | USP28 -0.444
